Rows were chosen to be rich in hits. Some 4.8% of all compounds tested hit in one or more screens of this group.
USP2a block = USP2a (human) protease inhibition | O75604 | USP2 core, Ub-CHOP2 coupled fluorogenic reporter, 485/531 | Potency, µM (highest dose often 38.3 µM), most hits filed as inhibitors | 0.01% of 330,000 active | AID 463254
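Cell-free coupled assay: 10nM USP2 core preincubated 30min RT with compound in Tris-HCl pH 8.0/CaCl2/CHAPS buffer, then 25nM Ub-CHOP2 and 25nM reporter substrate; fluorescence (Ex 485/Em 531) read after 60min RT, normalized to NEM inhibition, concentration-response curves fitted.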
IL-1B inflam inh = blocks inflammasome-driven IL-1 beta release; activity change, % at 57.5 µM; THP-1 LPS/ATP IL-1B secretion, AlphaLISA, 16 h; active compounds read low; 4.7% of 360,000 active; in the data active = activity change below about -50%; inconclusive = mostly about -30% to -49%
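Secreted IL-1B measured by AlphaLISA bead assay after 16 h compound exposure of THP-1 cells; compounds (final up to 57.5 uM) added 1 h before LPS (250 ng/mL) and ATP (1.25 mM) stimulation; lower signal means less secretion.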
S2 tox = cell viability loss in ATXN counter-screen; AID 651635; 0.49% of 400,000 active; S2 cells (HEK-293 line with an ATXN2-luciferase reporter) viability, CellTiter-Fluor protease fluorescence, 24 h; Potency, µM (doses to about 56.7 µM), most hits filed as cytotoxic; also: nearly all actives have a fitted effect of over 40% in size
USP1 inh = blocks the human USP1/UAF1 deubiquitinase complex; AID 743255; Potency, µM (highest dose often 57.1 µM), hits mostly inhibitors; 0.23% of 390,000 active; recombinant USP1/UAF1, Ub-Rhodamine cleavage fluorescence; O94782; also: nearly all actives have a fitted effect of over 60% in size
Target sequence (O94782 whole entry, looked up): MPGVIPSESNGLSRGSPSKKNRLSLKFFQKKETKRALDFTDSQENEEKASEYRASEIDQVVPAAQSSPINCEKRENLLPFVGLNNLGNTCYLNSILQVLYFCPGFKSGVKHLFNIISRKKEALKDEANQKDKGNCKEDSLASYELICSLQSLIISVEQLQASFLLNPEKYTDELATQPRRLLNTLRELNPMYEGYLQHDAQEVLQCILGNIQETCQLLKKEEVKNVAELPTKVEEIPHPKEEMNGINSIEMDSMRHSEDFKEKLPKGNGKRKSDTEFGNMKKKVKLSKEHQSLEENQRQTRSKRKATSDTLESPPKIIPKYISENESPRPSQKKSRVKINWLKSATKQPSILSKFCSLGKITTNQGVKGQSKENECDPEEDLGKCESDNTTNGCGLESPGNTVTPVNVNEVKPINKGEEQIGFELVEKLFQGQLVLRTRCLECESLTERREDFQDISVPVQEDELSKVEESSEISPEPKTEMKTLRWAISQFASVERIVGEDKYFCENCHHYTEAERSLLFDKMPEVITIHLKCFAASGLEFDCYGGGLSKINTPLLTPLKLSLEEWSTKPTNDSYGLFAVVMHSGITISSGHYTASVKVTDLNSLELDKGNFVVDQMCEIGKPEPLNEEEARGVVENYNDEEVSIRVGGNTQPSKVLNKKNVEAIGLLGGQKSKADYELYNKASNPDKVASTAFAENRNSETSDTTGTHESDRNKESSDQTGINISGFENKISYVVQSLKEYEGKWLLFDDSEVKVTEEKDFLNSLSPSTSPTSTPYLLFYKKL
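In this screen, compounds sit with the deubiquitinase complex (1nM) for 15 min at room temperature before Ub-Rho is added at 150nM final. Fluorescence rise is then followed for 6 reads every 60 seconds.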
ATXN2 expr inh = inhibitors of ATXN2 expression. HEK-293 ATXN2-luciferase reporter, luminescence, 24 h. Potency, µM (series often up to 57 µM), most hits filed as inhibitors. 0.72% of 360,000 active. AID 1745845; also: nearly all actives have a fitted effect of over 55% in size
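qHTS (up to 57 uM final) was run with 24 h compound exposure of reporter cells at 37 °C. Each well was multiplexed: SteadyGlo luminescence measured ATXN2-luciferase expression after a fluorogenic Gly-Phe-AFC viability readout (25 uM final).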
Hits are given with their value; – = inactive; ? = inconclusive; · = no result shown; [ ] = remark or other dose. Unless noted, calls follow the shape of the dose curve; as a rule, active = well fitted curve in the direction sought with a large enough effect; inconclusive = small, poorly fitted or top-dose-only effect, or another doubt; inactive = no such curve, though single readings can be large; an effect the other way counts as inactive or inconclusive.

SMILES | USP2a block | IL-1B inflam inh | S2 tox | USP1 inh | ATXN2 expr inh
CC(C)NC(=O)c1cc(C2CCCCN2S(=O)(=O)c2cccc3cccnc23)on1 (stereo not given) | · | – | – | · | –
CCOC(CNc1ncnc2sc(-c3ccccc3)cc12)OCC | – | – | – | – | –
Cc1nnc(N/N=C/c2cc([N+](=O)[O-])c(N3CCC(C)CC3)cc2N2CCC(C)CC2)n1N | – | -68 | – | – | –
CCCN1CCc2c(sc(NC(=O)c3ccc(S(=O)(=O)N(C)c4ccccc4)cc3)c2C(=O)NC)C1 | – | -60 | – | ? | –
Nc1c(C(=O)NCc2ccccc2)c2nc3ccccc3nc2n1-c1ccc2c(c1)OCO2 | – | – | – | – | 22.4µM
COc1ccccc1-c1cc(C(F)(F)F)nc(S(=O)(=O)CCCC(=O)Nc2cc(C)on2)n1 | – | -102 | · | – | ?
COc1ccc2nc(N/C(N)=N/C(=S)Nc3cccc(C)c3)nc(C)c2c1 | – | -56 | – | – | –
CCOC(=O)Cc1csc(NC(=O)c2ccc(S(=O)(=O)N3CCCC3)cc2)n1 | – | -53.5 | – | – | –
c1ccc(NC2=NCCN2CCCC2CCCCC2)cc1 | – | -61 | – | – | –
O=c1cc(CCl)nc2sc3ccccc3n12 | – | -59.3 | ? | – | –[11.3 µM]
Cc1cc(NC(=O)COC(=O)C2CC(=O)N(c3ccccc3Cl)C2)no1 (stereo not given) | – | – | – | – | –
COc1ccccc1N1CCN(C2CCCN(C(=O)CN3CCCC3=O)C2)CC1 (stereo not given) | – | – | – | – | –
CC[n+]1c(/C=C2\Sc3ccccc3N2C)ccc2cccc(C)c21 | – | -100 | ? | – | ?
COC(=O)C1CCN(Cc2ccc3c(c2)CN(C(=O)c2cc(C)on2)CCO3)CC1 | · | · | – | · | ·
Cc1ccc2c(c1)c1c(n2CC(O)CN2CCC(C)CC2)CCCC1 (stereo not given) | – | -65 | ? | – | ·
CCOC(=O)C1(CCc2ccccc2)CCN(Cc2c(O)cccc2OC)CC1 | – | -92 | – | – | –
CCOC(=O)C1=CN(Cc2ccco2)S(=O)(=O)N(C)C1CC (stereo not given) | – | – | – | ? | –
CCn1cc(C(=O)N[C@@H](CCSC)C(=O)NC(C)(C)CO)c(=O)c2cc3c(cc21)OCO3 | – | – | – | – | ·
CC(C)Cn1c(N)c(C(=O)COC(=O)c2nccnc2N)c(=O)n(C)c1=O | – | – | – | – | –
CC(Oc1cc2oc(=O)c3c(c2cc1Cl)CCC3)C(=O)N1C[C@H]2C[C@@H](C1)c1cccc(=O)n1C2 (stereo not given in full) | – | – | – | – | –
NC(=O)c1nsc(C(=O)N(Cc2cccnc2)C(C(=O)NCc2ccc(F)cc2)c2ccc(O)cc2)c1N (stereo not given) | – | – | – | – | –
COc1cc(/C=N/NC(=O)c2ccc(COc3cc(C)ccc3C(C)C)cc2)cc(OC)c1O | – | – | – | – | ?
Fc1ccc(CSc2nc3ccccc3[nH]2)cc1 | – | -63 | – | – | –
CCCCN(C)C(=O)c1nc2ccccn2c1CN1CCN(C/C=C/c2ccccc2)CC1 | – | – | – | – | –[11.3 µM]
Cc1ccc(-n2nnnc2C(=Cc2ccc(N(C)C)cc2)c2nnnn2-c2ccc(C)cc2)cc1 | – | – | – | 22.4µM | –
SMILES | USP2a block | IL-1B inflam inh | S2 tox | USP1 inh | ATXN2 expr inh
OC[C@H]1O[C@H](c2nc(-c3nc(-c4cccs4)no3)cs2)C[C@@H]1O | · | -80 | – | · | –
COC(=O)[C@]12CCCCC=C1N(Cc1ccc3c(c1)OCO3)C(=O)[C@H](CC(=O)NCc1cccc3ccccc13)C2 | · | – | · | · | ·
CCCCCNc1nc(N2CCCC2)c2c(c1C#N)CCN(C)C2 | – | -50.9 | ? | – | –
CC(=O)c1cccc(CN2CCC(C(=O)Nc3ccc(-c4cccc(C)c4)cc3)CC2)c1 | – | -62 | ? | – | ?
COc1cccc(N2CCc3c(C)nc4ccc(Cl)cc4c32)c1 | – | -96 | · | – | ?
Cc1ccc(S(=O)(=O)N2CCc3cc4c(cc3C2C)OCCCO4)cc1 (stereo not given) | – | – | – | – | –
CC1CC(C)CN(S(=O)(=O)c2ccc(C(=O)N3CCN(c4ccccc4)CC3)cc2)C1 (stereo not given) | – | -66 | – | – | ?
O=[N+]([O-])c1ccccc1/C=N\N1CCN(c2ccccc2)CC1 | – | – | – | – | ·
Cc1cc(C)n(Cc2ccc(C(=O)O)cc2)n1 | – | – | – | – | –
FC(F)Sc1ccc(NC(=S)NC2CCCCC2)cc1 | ? | ? | ? | – | ?
COC(=O)C1CCN(Cc2ccc3c(c2)CN(C(=O)C2Cc4ccccc4O2)CCO3)CC1 (stereo not given) | · | · | – | · | ·
COc1ccc(C(=O)/C=C/c2ccccc2)c(OC)c1 | – | -111 | ? | – | ?
CCCS(=O)(=O)N1CCN(Cc2ccc(OCc3ccccc3)c(OC)c2)CC1 | · | -73 | – | – | –
NS(=O)(=O)c1ccc(Nc2nc(-c3ccc(O)cc3O)cs2)cc1 | – | -57 | – | – | –
COC(=O)N/N=C/c1ccc(-c2ccc(C)c(Cl)c2)o1 | – | ? | – | – | –
COc1ccccc1N=Nc1nc(-c2ccccc2)c(-c2ccccc2)[nH]1 | – | – | 35.5µM | – | –
Cc1ccc(CNC(=O)c2ccc(N3CCCC3)c(NC(=O)Nc3ccc(F)c(Cl)c3)c2)cc1 | · | · | ? | ? | –
Cc1cc(Br)ccc1OCCNCc1ccccc1 | – | ? | – | – | –
Cn1ccnc1C(=O)c1ccc(NN)c([N+](=O)[O-])c1 | – | -217.2 | – | – | ·
O=C(Nc1ccccc1)OCC1COC(c2ccccc2)(c2ccccc2)O1 (stereo not given) | · | -69.0 | – | – | –
CC(=O)Oc1ccc(N(C(C)=O)S(=O)(=O)c2cccs2)c2ccccc12 | – | – | ? | – | 25.1µM
O=C(CCN1CCOCC1)c1ccc(N2CCCCC2)cc1 | – | -72.5 | ? | – | ?
O=C(Nc1ccc(N2CCOCC2)c(Cl)c1)c1ccc(Br)o1 | – | -74 | – | – | –
O=C(c1ccc2c(c1)N(Cc1ccc(Cl)cc1)C(=O)c1ccccc1S2(=O)=O)N1CCc2ccccc21 | · | · | – | – | –
CC(C)C(NC(=O)C1CC(=O)N(Cc2ccccc2)C1)c1nc2ccccc2[nH]1 (stereo not given) | – | – | – | – | –
SMILES | USP2a block | IL-1B inflam inh | S2 tox | USP1 inh | ATXN2 expr inh
Cc1cc(C)n(CC(O)Cn2c3ccc(Br)cc3c3cc(Br)ccc32)c(=O)n1 (stereo not given) | – | -68 | ? | – | ?
CCC(=O)OCC(=O)[C@@]1(OC(=O)CC)[C@H](C)C[C@H]2[C@H]3[C@H]([C@@H](O)C[C@@]21C)[C@@]1(C)C=CC(=O)C=C1C[C@H]3Cl | · | · | – | · | ·
COc1ccc(C(=O)N2CCN(C(=O)c3ccc(-c4ccccc4)cc3)CC2)cc1OC | – | – | – | – | –
CCOc1ccccc1NC(=O)C1CCN(S(=O)(=O)c2c(C)noc2/C=C/c2ccc(C)cc2)CC1 | · | · | – | – | –
Nc1ccc(Cc2ccc([N+](=O)[O-])cc2)cc1 | · | -50 | – | – | –
CC1(C)OC(=O)NC1c1ccccc1 (stereo not given) | · | – | – | – | ·
Cc1cccc(NC(=O)/C(C#N)=C\c2cc(C)n(-c3ccc(C(=O)O)cc3)c2C)c1 | – | -78.3 | – | – | ·
COC(=O)C1=C(C)N(Cc2ccccc2)C(=NCCc2ccccn2)N[C@H]1c1cccc(F)c1 | – | -55.3 | ? | – | ?
COCCCNC(=O)/C(C#N)=C/c1cccc(NC(=O)c2ccccc2Cl)c1 | – | -103 | – | – | –
O=C(/C=C/c1ccc(OC2CSC2)cc1)c1ccc(Cl)cc1 | – | – | – | – | –
